Assay results: PubChem BioAssay (NCATS)
Inconclusive results are not listed. The source made the active and inactive calls. Calls follow the shape of the dose curve; as a rule, active = well fitted curve in the direction sought with a large enough effect; inconclusive = small, poorly fitted or top-dose-only effect, or another doubt; inactive = no such curve, though single readings can be large or run the other way. Where a SMILES comes first, the peptide text is derived from it. Bridges are numbered along the chain shown (N, C = ends). [ ]: non-standard residue; d: D form. hArg = N=C(N)NCCCC[C@H](N)C(=O)O; Mpa = O=C(O)CCS
% is scaled to controls: 0 for no effect and ±100 for the full control effect; potency is read from the fitted curve at half-maximal effect.

Test: qHTS Assay for Identifying Gametocytocidal Compounds (AID 743244);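 as to max response: actives lower the fluorescent signal which means gametocytes are killed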
Details: P. falciparum 3D7 stage III-V gametocytes, alamarBlue, 72 h; max response: active compounds read low
Summary of the method: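 Late gametocytes (III–V), P. falciparum 3D7; 72 h drug, then 24 h alamarBlue; resazurin reduction read by fluorescence.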
With `NC(=O)CCCCC1CCSS1` (stereo not drawn) the max response was 0.706% (inactive).
In the case of `O=C(NCN1CCOCC1)c1cnccn1`, the max response is reported as -4.94% (inactive).
For `COc1ccc(C(=O)NCc2ccc(OCCN(C)C)cc2)cc1OC`, the max response was 7.72% (inactive).
In the case of `O=c1[nH]cnc2nc[nH]c12`, the max response is reported as -7.32% (inactive).
With `CNc1c2c(nn1C)CCCC2` the max response was 6.79% (inactive).
With `CN(C(=O)c1c(O)c2ccccc2n(C)c1=O)c1ccccc1` the max response was -2.29% (inactive).
In the case of `NS(=O)(=O)c1cc2c(cc1C(F)(F)F)NCNS2(=O)=O`, the max response is reported as -4.2% (inactive).
In the case of `CCCCCCCCCCC(CO)CCCCCCCC` (stereo not drawn), the max response is reported as -4.55% (inactive).
With `CN1CCN(C(=O)C2CCCCC2)CC1` the max response was 11.1% (inactive).
In the case of `CC(=O)NCc1c(I)c(NC(C)=O)c(I)c(C(=O)O)c1I`, the max response is reported as 12.1% (inactive).
For `O=C(O)CNC(=O)c1ccccc1I`, the max response was -0.623% (inactive).
In the case of `C[N+](C)(C)CC[N+]1(C)Cc2c(Cl)c(Cl)c(Cl)c(Cl)c2C1`, the max response is reported as -6.87% (inactive).
With `CC(C)CCOC(=O)c1ccc(N(C)C)cc1` the max response was -13.7% (inactive).
For `Cc1ncc(CO)c(CN)c1O`, the max response was 6.59% (inactive).
In the case of `CC(C(=O)O)c1ccc2c(c1)Cc1cccnc1O2` (stereo not drawn), the max response is reported as -8.08% (inactive).
With `COC(=O)c1cccnc1` the max response was 29% (inactive).
With `CC(=O)N[C@@H](Cc1ccc(O)cc1)C(=O)O` the max response was -6.61% (inactive).
In the case of `NC(=O)NS(=O)(=O)c1ccc(N)cc1`, the max response is reported as 3.95% (inactive).
In the case of `O[C@@H]1CO[C@H]2[C@@H]1OC[C@@H]2O`, the max response is reported as -6.28% (inactive).
In the case of `Cc1c(NC(C)C)c(=O)n(-c2ccccc2)n1C`, the max response is reported as -2.3% (inactive).
For `Cc1c(C)c2c(c(C)c1OC(=O)c1cccnc1)CC[C@@](C)(CCC[C@H](C)CCC[C@H](C)CCCC(C)C)O2`, the max response was 6.89% (inactive).
With `C[C@H]1COc2c(C3(N)CC3)c(F)cc3c(=O)c(C(=O)O)cn1c23` the max response was -1.28% (inactive).
For `CC(CN(C)C)C(C)(O)Cc1ccc(Cl)cc1` (stereo not drawn), the max response was -5.22% (inactive).
In the case of `COC(=O)c1ccccc1C(=O)c1ccc(OCCN2CCCCC2)cc1`, the max response is reported as -9.15% (inactive).
In the case of `Cc1cc(C)c(NC(=O)CN(CC(=O)O)CC(=O)O)c(C)c1Br`, the max response is reported as 9.03% (inactive).
With `Nc1ccncc1N` the max response was 8.86% (inactive).
In the case of `O=C(NCCCN1CCOCC1)c1ccc(Cl)cc1`, the max response is reported as -7.89% (inactive).
For `Cc1cc(NC(=O)C2=C(O)c3ccccc3S(=O)(=O)N2C)no1`, the max response was -9.54% (inactive).
In the case of `Nc1c2c(nc3c1CCC3)CCCC2`, the Potency is reported as 11.2 µM (active).
For `O=C(O)c1ccccc1OP(=O)(O)O`, the max response was -5.84% (inactive).
In the case of `NC(=O)[C@@H]1CSSCCC(=O)N[C@@H](CCCCN=C(N)N)C(=O)NCC(=O)N[C@@H](CC(=O)O)C(=O)N[C@@H](Cc2c[nH]c3ccccc23)C(=O)N2CCC[C@H]2C(=O)N1` ([Mpa][hArg]GDWPC-NH2; disulfide 1-7), the max response is reported as 6.22% (inactive).
For `Cc1cccc(C)c1NC(=O)CC12CCCN1CCC2`, the max response was 0.37% (inactive).
In the case of `CCCCCC(C)N` (stereo not drawn), the max response is reported as 7.89% (inactive).
For `Cc1c(NC(=O)c2cccnc2)c(=O)n(-c2ccccc2)n1C`, the max response was -5.32% (inactive).
With `O=C(/C=C/c1ccccc1)OCc1ccccc1` the max response was 18.6% (inactive).
With `CN1C[C@@H]2C[C@H]1CN2c1cc2c(cc1F)c(=O)c(C(=O)O)cn2C1CC1` the max response was 2.79% (inactive).
In the case of `O=C(O)COC(=O)Cc1ccccc1Nc1c(Cl)cccc1Cl`, the max response is reported as 5.55% (inactive).
For `COc1nccnc1NS(=O)(=O)c1ccc(N)cc1`, the max response was -9.73% (inactive).
